Compounds with a hit are over-represented: about 11% of the library has one in this group of screens.
JMJD2A Tudor inh – qHTS Assay for Inhibitors of JMJD2A-Tudor Domain. Potency, µM (highest dose often 114 µM), for the others: at the highest dose activity change, negative = inhibition, usual class: inhibitors. AlphaScreen JMJD2A-Tudor / H3K4me3 peptide binding. actives 4.4% (n = 390,000); note: % is set by controls: 0 for no effect and ±100 for the full control effect; nearly all actives have a fitted effect of over 50% in size
PLK1 PBD block – qHTS for Inhibitors of PLK1-PDB (polo-like kinase 1 - polo-box domain): Primary Screen; AID 720504, 2013; actives 2.8% (n = 360,000); Serine/threonine-protein kinase PLK1 (Homo sapiens), P53350; Potency, µM, without a hit: max response, negative = inhibition, hits mostly inhibitors; Plk1 PBD binding of FITC phosphopeptide, fluorescence polarization; note: series mostly up to about 57 µM; % is set by controls: 0 for no effect and ±100 for the full control effect; nearly all actives have a fitted effect of over 65% in size
HP1b chromo inh – HTS for Inhibitors of HP1-beta Chromodomain Interactions with Methylated Histone Tails | AlphaScreen HP1-beta / biotin-H3K9me3 peptide binding | Potency, µM (top dose mostly 114 µM), without a hit: at the highest dose activity change, negative = inhibition, usual class: inhibitors | Chromobox protein homolog 1 (Homo sapiens), P83916 | actives 0.56% (n = 390,000); note: nearly all actives have a fitted effect of over 70% in size
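Compound inhibition of the preformed complex between 50 nM HP1-beta and 50 nM biotinylated H3K9me3 peptide was read by AlphaScreen. Buffer was PBS pH 7.4 with 0.01% Tween-20. Incubations ran 30 min at room temperature, with 10 ug/mL donor/acceptor beads.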
G9a block – qHTS Assay for Inhibitors of Histone Lysine Methyltransferase G9a; G9a H3K9 monomethylation, AlphaScreen, 2 h; Histone-lysine N-methyltransferase EHMT2 (Homo sapiens), Q96KQ7; Potency, µM (top dose mostly 102 µM), inactives show top-dose activity, negative = inhibition, hits mostly inhibitors; actives 8.8% (n = 350,000); note: % is set by controls: 0 for no effect and ±100 for the full control effect; nearly all actives have a fitted effect of over 75% in size
Target sequence (Q96KQ7 913-1193 limits assumed): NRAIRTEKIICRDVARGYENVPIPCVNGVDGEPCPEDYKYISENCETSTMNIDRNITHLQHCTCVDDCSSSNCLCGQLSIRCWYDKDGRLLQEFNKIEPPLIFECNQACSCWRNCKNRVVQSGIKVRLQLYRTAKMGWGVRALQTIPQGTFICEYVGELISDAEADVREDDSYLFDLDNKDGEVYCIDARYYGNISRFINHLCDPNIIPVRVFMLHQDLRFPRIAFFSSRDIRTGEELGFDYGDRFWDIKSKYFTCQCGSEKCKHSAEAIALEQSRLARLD
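G9a (20 nM) was preincubated 15 min with compound, then reacted 2 h at room temperature with 500 nM biotin-H3K9 peptide and 20 µM SAM. Monomethyl-H3K9 detected by AlphaScreen using anti-H3K9me1 antibody.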
BAZ2B inh – qHTS Assay for Inhibitors of BAZ2B | AlphaScreen BAZ2B-H3K14Ac peptide displacement | Potency, µM (top dose mostly 114 µM), for the others: top-dose activity change, negative = inhibition, actives largely listed as inhibitors | actives 4.4% (n = 360,000) | AID 504333, 2011; note: % is set by controls: 0 for no effect and ±100 for the full control effect; nearly all actives have a fitted effect of over 60% in size
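BAZ2B 50 nM plus b-H3(5-23)K14Ac 50 nM, PBS pH 7.4/0.01% Tween-20, 30 min RT; compound added (max 110 uM), 30 min RT; streptavidin donor/Ni-chelate acceptor beads 10 ug/mL final, 20 min dark; AlphaScreen read.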
VDR inh – Inhibitors of the vitamin D receptor (VDR): qHTS. VDR-SRC2-3 peptide fluorescence polarization, 2 h. Potency, µM, for the others: max response, negative = inhibition, hits mostly inhibitors. actives 0.93% (n = 400,000); note: % is set by controls: 0 for no effect and ±100 for the full control effect
Target sequence (P11473 whole entry, looked up): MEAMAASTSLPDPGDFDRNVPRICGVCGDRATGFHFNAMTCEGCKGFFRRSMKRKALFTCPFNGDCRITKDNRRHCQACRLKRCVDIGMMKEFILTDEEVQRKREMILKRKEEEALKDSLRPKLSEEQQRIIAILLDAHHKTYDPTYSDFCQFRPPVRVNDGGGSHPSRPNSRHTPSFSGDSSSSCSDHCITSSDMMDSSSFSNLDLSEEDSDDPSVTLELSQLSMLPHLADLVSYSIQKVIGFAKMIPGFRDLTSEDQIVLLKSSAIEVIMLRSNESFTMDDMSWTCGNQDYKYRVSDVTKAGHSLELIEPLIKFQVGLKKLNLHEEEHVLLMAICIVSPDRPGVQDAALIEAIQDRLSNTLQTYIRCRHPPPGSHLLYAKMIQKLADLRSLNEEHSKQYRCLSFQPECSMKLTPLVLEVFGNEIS
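Two reagent solutions held at 4 deg C in the dark were dispensed, compounds pinned at 23 nl, and the mixture incubated 2 h at room temperature. Read-out: fluorescence polarization of VDR–SRC2-3 peptide binding.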
An asterisk follows results filed as active; [ ] = another dose, or the depositor's remark. Calls come from the whole dose curve; as a rule, active = well fitted curve in the direction sought with a large enough effect; inconclusive = small, poorly fitted or top-dose-only effect, or another doubt; inactive = no such curve, though single readings can be large; an effect the other way counts as inactive or inconclusive. Potency is the fitted concentration of half-maximal effect.

Screening CCN(CC)c1ccc(NC(=O)CN2C(=O)c3cccnc3Sc3ccccc32)c(C)c1 returned JMJD2A Tudor inh -16.7%, HP1b chromo inh 33.8%, G9a block inconclusive, BAZ2B inh -25.3% and VDR inh 6.6%.
`O=C(COC(=O)CCc1nc2ccccc2c(=O)[nH]1)Nc1ccc2c(c1)OCO2` gave JMJD2A Tudor inh 2.7%, PLK1 PBD block -8.0%, HP1b chromo inh 40.7%, G9a block 56.2µM*, BAZ2B inh -17.1% and VDR inh 1.3%.
COc1ccc(C)cc1NC(=O)CN1CCN(S(=O)(=O)c2ccc3ccccc3c2)CC1 was read as JMJD2A Tudor inh -16.7%, PLK1 PBD block -4.4%, HP1b chromo inh 31.7%, G9a block -40.5%[2.33 µM], BAZ2B inh -3.4% and VDR inh -19.1%.
Screening COc1ccc(C)cc1S(=O)(=O)NCc1ccccn1 returned PLK1 PBD block 3.2%.
Screening CCOC(=O)C(=O)N1CCC(C(=O)OC)CC1 returned JMJD2A Tudor inh 4.9%, PLK1 PBD block 0.1%, HP1b chromo inh 8.5%, G9a block 35.5µM*, BAZ2B inh -37.1% and VDR inh -13.1%.
For Cc1ccc(CN2CCN(/N=C/c3cc(Br)ccc3O)CC2)cc1 the results were JMJD2A Tudor inh -12.7%, PLK1 PBD block -7.3%, HP1b chromo inh -6.6%, G9a block 8.8%[12.7 µM], BAZ2B inh -29.0% and VDR inh 6.8%.
CN(C)C(=C(C#N)C#N)N1CCN(c2ccc(Cl)cc2)CC1 was read as JMJD2A Tudor inh inconclusive, PLK1 PBD block 29.9µM*, HP1b chromo inh -19.8%, G9a block -31.0%, BAZ2B inh -3.8% and VDR inh -7.0%.
`COc1c(O)cc2c(c1O)C1OC(CO)C(O)C(O)C1OC2=O` (stereo not given) gave JMJD2A Tudor inh -3.6%, PLK1 PBD block -10.2%, HP1b chromo inh 28.5%, G9a block 7.0%[59 µM], BAZ2B inh 2.6% and VDR inh 7.7%.
Screening CCn1nc(C)c(CNC(=O)c2cc(COc3ccc(F)cc3Cl)on2)c1C returned JMJD2A Tudor inh 2.8%, PLK1 PBD block 0.7%, HP1b chromo inh 37.2%, G9a block 12.9%, BAZ2B inh -11.8% and VDR inh -2.1%.
For COc1cc(OC)c(NC(=O)c2cc(C)nc3c2c(C)nn3-c2ccc(C)cc2)cc1Cl the results were JMJD2A Tudor inh -13.6%, HP1b chromo inh 14.5%, G9a block 5.6%[59 µM], BAZ2B inh 13.5%[57.1 µM] and VDR inh 6.1%.
COc1ccc(-c2noc(C3CC(=O)N(c4ccc5c(c4)OCCO5)C3)n2)c(OC)c1 (stereo not given) was read as JMJD2A Tudor inh -31.3%, HP1b chromo inh 0.8%, G9a block 10.7%[59 µM], BAZ2B inh -21.1% and VDR inh 6.2%.
Screening Cc1c(C(=O)Nc2ccccc2N2CCN(C)CC2)oc2ccc(F)cc12 returned JMJD2A Tudor inh inconclusive, PLK1 PBD block -7.3%, HP1b chromo inh inconclusive, G9a block 31.6µM*, BAZ2B inh -30.6% and VDR inh -8.8%.
For Cc1ccc(C)c(S(=O)(=O)Nc2ccc3oc(C)c(C(=O)O)c3c2)c1 the results were JMJD2A Tudor inh 50.1µM*, PLK1 PBD block inconclusive, HP1b chromo inh 50.1µM*, G9a block 39.8µM*, BAZ2B inh 50.1µM* and VDR inh 2.7%.
For CCOC(=O)c1ccc(NC(=O)CNC(=O)C23CC4CC(CC(C4)C2)C3)cc1 the results were JMJD2A Tudor inh -5.7%, PLK1 PBD block -1.7%, HP1b chromo inh 13.1%, G9a block -3.0%[59 µM], BAZ2B inh -3.0% and VDR inh 21.6%.
For O=C(Nc1ncc2c(n1)-c1ccccc1CC2)c1ccc(Cl)cc1 the results were JMJD2A Tudor inh inconclusive, PLK1 PBD block -3.4%, HP1b chromo inh 10.9%, G9a block -5.4%[0.0925 µM], BAZ2B inh 5.9% and VDR inh -3.3%.
For Cc1ccc(C(=O)NCC(=O)OC(C(=O)Nc2cc(C(F)(F)F)ccc2Cl)c2ccccc2)cc1 (stereo not given) the results were JMJD2A Tudor inh -19.9%.
COc1ccc([C@H]2CC(=O)C=C(c3ccc(SC)cc3)C2)cc1 was read as JMJD2A Tudor inh -7.0%, PLK1 PBD block 2.0%, HP1b chromo inh 47.5%, G9a block -45.2%[2.33 µM], BAZ2B inh -1.2% and VDR inh -1.3%.
For CCCCN(C/C=C/c1ccccc1OC)Cc1ccccc1 the results were JMJD2A Tudor inh 1.26µM*, PLK1 PBD block -1.3%, HP1b chromo inh inconclusive, G9a block 17.8µM*, BAZ2B inh inconclusive and VDR inh -20.4%.
`CCOC(=O)c1cnc2ccc(C)cc2c1Sc1ccccc1C(=O)OC` gave JMJD2A Tudor inh inconclusive, PLK1 PBD block 26.7µM*, HP1b chromo inh 2.0%, G9a block 6.6%, BAZ2B inh -6.9% and VDR inh -13.5%.
For NC(=O)CSc1nnc2ccc(-c3ccc(F)cc3)nn12 the results were JMJD2A Tudor inh -24.3%[11.4 µM], PLK1 PBD block 15µM*, HP1b chromo inh 13.8%, G9a block -14.2%, BAZ2B inh -22.3% and VDR inh -21.1%.
`C=CCc1c(C)nc2nc(SCC(=O)Nc3ccc(OCC)cc3)nn2c1C` gave JMJD2A Tudor inh -11.6%, HP1b chromo inh 94.3%, G9a block -2.8%[59 µM], BAZ2B inh 40.4% and VDR inh -0.1%.
Screening Cc1ccc(C2/C(=C(\O)c3ccc4c(c3)OCCO4)C(=O)C(=O)N2CC2CCCO2)cc1 (stereo not given) returned JMJD2A Tudor inh inconclusive, PLK1 PBD block -9.2%, HP1b chromo inh -0.7%, G9a block 50.1µM*, BAZ2B inh -26.6% and VDR inh -6.1%.
For O=[N+]([O-])C1=CC=C2C(=NC3(CCCCC3)N2O)C1=NCCc1ccccc1 the results were JMJD2A Tudor inh -12.8%[11.4 µM], PLK1 PBD block inconclusive, HP1b chromo inh -22.2%, G9a block 7.08µM*, BAZ2B inh -23.7% and VDR inh -12.6%.
For CCc1ccc(NC(=S)Nc2ccc3[nH]c(=O)[nH]c3c2)cc1 the results were JMJD2A Tudor inh -20.4%, PLK1 PBD block -19.0%, HP1b chromo inh 9.1%, G9a block inconclusive, BAZ2B inh -20.6% and VDR inh 4.1%.
O=C(NCCC(=O)N1CCN(c2ccccn2)CC1)c1ccc(Cl)cc1 was read as JMJD2A Tudor inh -3.5%, PLK1 PBD block -0.3%, HP1b chromo inh 25.5% and VDR inh -12.1%.

Assay outcomes as filed in PubChem BioAssay.
